Assay outcomes: PubChem, National Center for Advancing Translational Sciences (NCATS)
This is a sample that favours compounds with a hit; in the whole collection about 0.47% have one here.
AID inhibitor: blocks human AID cytidine deaminase activity; AID deamination FRET fluorescence, UDG-coupled, 4 h; Q9GZX7; 91,000 tested, 0.32% active; Potency, µM (series often up to 115 µM), most hits filed as inhibitors; also: nearly all actives have a fitted effect of over 25% in size
Target sequence (Q9GZX7 whole entry, looked up): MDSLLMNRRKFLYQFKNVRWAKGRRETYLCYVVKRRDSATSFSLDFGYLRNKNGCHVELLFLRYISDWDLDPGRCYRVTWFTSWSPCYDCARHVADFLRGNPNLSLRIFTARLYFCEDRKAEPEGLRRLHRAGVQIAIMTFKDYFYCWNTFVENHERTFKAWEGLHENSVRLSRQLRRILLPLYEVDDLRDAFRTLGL
UDG counter: counter-screen for AID inhibitors: uracil-DNA glycosylase inhibition; FRET deamination/UDG coupled assay, UDG read, 4 h; Potency, µM (top dose mostly 115 µM), hits mostly inhibitors; 91,000 tested, 0.14% active; AID 1347430; also: nearly all actives have a fitted effect of over 65% in size
Each line names hits and unclear results; the compound was inactive in the other large screens. Calls follow the shape of the dose curve; as a rule, active = well fitted curve in the direction sought with a large enough effect; inconclusive = small, poorly fitted or top-dose-only effect, or another doubt; inactive = no such curve, though single readings can be large; an effect the other way counts as inactive or inconclusive.

Cc1ccc(C)c(N2CCN(C(=O)Cn3nc(Cc4cccnc4)c4ccccc4c3=O)CC2)c1	AID inhibitor 70.8µM
CNc1oc(-c2ccccc2F)nc1S(=O)(=O)c1ccc2c(c1)OCCO2	UDG counter 79.4µM
O=C(COc1ccc(F)cc1)NC1CCCN(c2ncccn2)C1 (stereo not given)	none
CCOc1ccc(S(=O)(=O)Nc2nc3ccccc3nc2Nc2ccc(OC)cc2)cc1	AID inhibitor inconclusive
COc1ccc(OCCn2c(C3CC(=O)N(c4ccc(F)cc4)C3)nc3ccccc32)cc1 (stereo not given)	AID inhibitor inconclusive
CCc1c(C)sc(NC(=O)CCCCl)c1C#N	none
CC1CCCCN1C(=O)CSc1nc2ccccc2nc1Cc1ccccc1 (stereo not given)	AID inhibitor 50.1µM
CCOc1ccc(-c2noc(CSc3nnc(-c4ccccc4)n3-c3ccccc3)n2)cc1	none
CCN(CCCNC(=O)c1cc2c(Cl)nc3ccccc3c2s1)Cc1ccccc1	AID inhibitor inconclusive
COc1ccc(Nc2ncc3c(n2)CCN(Cc2ccc(Br)s2)C3)c(OC)c1	none
COC(=O)c1[nH]c2ccc(F)cc2c1NC(C)=O	none
CC(C)Nc1nc(-c2ccc3c(c2)CCC(=O)N3)cs1	none
Cc1cc(-n2c(C)nc3ccccc3c2=O)ccc1NC(=O)c1cccc([N+](=O)[O-])c1C	UDG counter 89.1µM
CN(CCCNC(=O)c1cc2c(Cl)nc3ccccc3c2s1)Cc1ccccc1	AID inhibitor 22.4µM
O=C(CSc1nnc(N2CCOCC2)n1-c1cccc(F)c1)N(C1=CCCCC1)C1CC1	none
NC(=O)COc1cccc(C2CC(=O)Nc3nc(N4CCCCC4)sc32)c1 (stereo not given)	AID inhibitor 28.2µM
COc1cc(C#N)ccc1OCCOc1ccccc1C(C)=O	none
CCN(CC)C(CNS(=O)(=O)c1ccc(C#N)cc1)c1ccsc1 (stereo not given)	none
C=CCc1ccccc1OCCSc1nc(-c2ccc(C(C)(C)C)cc2)nc2cc(=O)[nH]n12	AID inhibitor inconclusive
O=C1CCCN1c1cccc(-c2csc(-c3ccsc3)n2)c1	none
O=C(O)C(Br)Cc1ccc(Cl)cc1 (stereo not given)	none
CCCN(C(=O)Cc1nc(-c2ccc(OC)cc2)no1)c1ccccc1C	AID inhibitor inconclusive
COc1ccccc1C(=O)Nc1ccc(C(=O)OCc2cc(=O)n3nc(C4CC4)sc3n2)cc1	none
OCCNc1nc(Nc2ccc(Cl)c(Cl)c2)nc2nccnc12	AID inhibitor 35.5µM
COc1ccc(CNC(=O)CCC(=O)N2CC3CCCN3c3ccccc32)c(OC)c1 (stereo not given)	none
